Where “and” joins values, the source holds several entries; their conditions need not be identical. Identical values can stand only once. Records with an inconclusive call do not appear. The source holds several records for some structures; these can differ, active in one and inactive in another. Unmarked numbers belong to inactive results. Calls of active or inactive are those of the source. The call rests on the fitted dose curve; in most records, active means well fitted inhibition curve with a large enough effect; inconclusive means small, poorly fitted or top-dose-only effect; inactive means flat fitted curve, though single readings scatter.

One experiment concerns CRL-7250. Put plainly: Cytotoxic Profiling of Annotated Libraries Using Quantitative High-Throughput Screening (AID 1296008). To be noted: Five cell lines viability, CellTiter-Glo ATP luminescence, 48-72 h; max response: hits give low values. A digest of the protocol:
(§1)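 Cytotoxicity was measured as CellTiter-Glo ATP luminescence, read after 10 min at room temperature. Compound treatment of the cells lasted 48 or 72 hr at 37 degrees Celsius in a qHTS format.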
A general note: ATP-based viability assays read luminescence as a measure of living cells.

For another experiment, the system named is HEK293. The description is as above. To be noted: Five cell lines viability, CellTiter-Glo ATP luminescence, 48-72 h; max response: hits give low values. A digest of the protocol: as §1
Experiment [1] has as its system HaCat. Described as above. To be noted: Five cell lines viability, CellTiter-Glo ATP luminescence, 48-72 h; max response: hits give low values. A digest of the protocol:
as §1

Another experiment deals with KB-3-1. The description is as above. The conditions noted are these: Five cell lines viability, CellTiter-Glo ATP luminescence, 48-72 h; max response: hits give low values. A digest of the protocol: as §1
Experiment [2] deals with NIH3T3. The description is as above. The conditions noted are these: Five cell lines viability, CellTiter-Glo ATP luminescence, 48-72 h; max response: hits give low values. A digest of the protocol: as §1
Another experiment concerns HEK293T. The experiment in a line: qHTS assay to identify novel small-molecules to repurpose for Merkel cell carcinoma treatment (AID 1296009). To be noted: MCC and control cell lines, CellTiter-Glo viability, 72 h; at 44.8 µM (top of the series) unless noted. A digest of the protocol: (§2)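 72 hr, 37 degree celsius; NPC 8-pt / MIPE 11-pt dose response; compound pinned in DMSO; CellTiter-Glo, 10 min RT, luminescence; normalized to no-cell and DMSO controls.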

For a further experiment, the system named is MKL-2. The description is as above. The conditions noted are these: MCC and control cell lines, CellTiter-Glo viability, 72 h; series mostly up to 46 µM. A digest of the protocol: as §2
Experiment [3] deals with NIH3T3. The description is as above. The conditions noted are these: MCC and control cell lines, CellTiter-Glo viability, 72 h; at 44.8 µM (top of the series) unless noted. A digest of the protocol: as §2
The next experiment concerns MCC-13. The description is as above. The conditions noted are these: MCC and control cell lines, CellTiter-Glo viability, 72 h; series mostly up to 46 µM. A digest of the protocol:
as §2

For the next experiment, the system named is MCC-26. The description is as above. To be noted: MCC and control cell lines, CellTiter-Glo viability, 72 h; series mostly up to 46 µM. A digest of the protocol: as §2
The test system of the next experiment is MKL-1. Described as above. To be noted: MCC and control cell lines, CellTiter-Glo viability, 72 h; series mostly up to 46 µM. A digest of the protocol: as §2
The test system of the next experiment is UISO. The experiment is described as above. The conditions noted are these: MCC and control cell lines, CellTiter-Glo viability, 72 h; series mostly up to 46 µM. A digest of the protocol:
as §2

In experiment [4] the test system is HACAT. Described as above. To be noted: MCC and control cell lines, CellTiter-Glo viability, 72 h; series mostly up to 44.8 µM. A digest of the protocol:
as §2
Further: nearly all actives have a fitted effect of over 60% in size.
On the % scale 0 is the no-effect control and ±100 the full control effect; potency means the concentration at half of the fitted maximal effect.

Regarding `CNC(=O)c1ccc(N2C(=S)N(c3cnc(C#N)c(C(F)(F)F)c3)C(=O)C23CCC3)cc1F`, the max response was -2.94% in the experiment on CRL-7250; -2.38% and -0.362% in the experiment with HaCat [1]; -8.3% in the experiment on KB-3-1; 0.376% with NIH3T3 [2]. In addition, the compound was classed as inactive in the experiment on CRL-7250, in the experiment on HEK293, in the experiment on KB-3-1, in the experiment with NIH3T3 [2], in the experiment with HEK293T and in the experiment on NIH3T3 [3]. For the same compound, the Potency in the experiment on MKL-2 was 26.4 µM (active).

Take `Cc1ccc2nc(NC(=O)CSc3nc4c(c(=O)n3-c3ccccc3)SCC4)sc2c1`: the Potency in the experiment with CRL-7250 is 13.2 µM (active); in the experiment on KB-3-1 it was 9.35 µM (active). Moreover, the max response is 3.83% in the experiment with CRL-7250, 3.94% in the experiment with HaCat [1], -10.5% with KB-3-1 and -19.8% with NIH3T3 [2]. Besides, the compound was classed as inactive with HEK293 and in the experiment on HEK293T. Further, the Potency entry with MCC-13, in the experiment on MCC-26, in the experiment on MKL-1 and with MKL-2 was “inactive” in each case.

`c1ccc2c(CCNc3ccc(Nc4ccncc4)cc3)c[nH]c2c1`: the Potency was 10.5 µM (active) with CRL-7250; 1.05 µM (active) and 2.31 µM (active) in the experiment with HEK293; 11.8 µM (active) with HaCat [1]; 23.5 µM (active) in the experiment on KB-3-1; 16.6 µM (active) and 11.6 µM (active) with NIH3T3 [2]; 20.9 µM (active) with MCC-13. For the same compound, the Potency in the experiment on MKL-1 was 9.35 µM (active); in the experiment with MKL-2, 5.9 µM (active); in the experiment on UISO it was 13.2 µM (active). For the same compound, the max response with HaCat [1] is 2.65%.

Turning to `Cc1cc(Nc2ncnc3ccc(-c4ccc(CNCCS(C)(=O)=O)o4)cc23)ccc1Oc1ccn2ncnc2c1`, the Potency is 3.32 µM (active) and 23.1 µM (active) in the experiment on CRL-7250; 4.18 µM (active) with HEK293; 11.8 µM (active) in the experiment with KB-3-1; 14.8 µM (active) in the experiment on MKL-1; 18.7 µM (active) in the experiment on MKL-2; 14.8 µM (active) with UISO. The max response in the experiment with HEK293 was -117%; in the experiment with HaCat [1] it was -107%; with KB-3-1, -26.8%; with NIH3T3 [2] it was -81.1%. In addition, the Potency entry in the experiment with MCC-13 and in the experiment on MCC-26 was “inactive” each time.

As for `CN(C)c1nc(Cc2ccc(NC(=O)c3ccc4ccccc4c3)cc2)nc(Cl)c1CC(=O)O`, the max response with CRL-7250 is 0.957% and -5.82%; in the experiment with HEK293, -6.45%; in the experiment on HaCat [1], 3.96%; in the experiment with NIH3T3 [2], 2.84% and 3.57%. The call in the experiment on HEK293, with HaCat [1], in the experiment on KB-3-1 and with HEK293T was inactive. In addition, the Potency result in the experiment with HACAT [4], in the experiment on MCC-13, with MCC-26, in the experiment with MKL-1, in the experiment on MKL-2 and in the experiment on UISO was “inactive” in each case.

As to `CS(=O)(=O)c1ccc(-c2cnc(N)c(C(=O)Nc3ccccc3)n2)cc1`, the max response with CRL-7250 was -11%; in the experiment on HaCat [1], -14.1%. Besides, the compound was called inactive in the experiment on CRL-7250, with HaCat [1] and with KB-3-1. Further, the Potency is 11.6 µM (active) in the experiment on HEK293; 14.8 µM (active) and 5.17 µM (active) in the experiment on NIH3T3 [2]. Also, the Potency entry in the experiment on HACAT [4], in the experiment on MCC-13, in the experiment with MCC-26, in the experiment with MKL-1 and in the experiment with UISO was “inactive” throughout.

With `CC(C)CC(=O)Nc1n[nH]c2c1CN(C(=O)C1CCN(C)CC1)C2(C)C`, the Potency with CRL-7250 is 1.48 µM (active); in the experiment on HEK293 it was 372 nM (active) and 326 nM (active); in the experiment with HaCat [1], 9.35 µM (active) and 2.31 µM (active); with KB-3-1 it was 2.35 µM (active) and 2.91 µM (active); in the experiment on NIH3T3 [2] it was 16.6 µM (active); with MCC-26 it was 18.7 µM (active). Further, the Potency in the experiment with MKL-2 is 2.64 µM (active); in the experiment with UISO, 5.26 µM (active). The max response in the experiment on CRL-7250 is -90.6%. Moreover, the Potency entry in the experiment with MCC-13 was “inactive”.

On to `Cc1ccc(CN2CCNCC2)cc1NC(=O)CNc1ccc(F)c(F)c1`, for which the result with CRL-7250, in the experiment on HEK293, with HaCat [1], in the experiment with KB-3-1 and in the experiment with HEK293T was inactive. The max response in the experiment on HEK293 was -5.99%; with KB-3-1 it was 4%; in the experiment on NIH3T3 [2], -3.35% and 3.71%. The Potency result in the experiment on HACAT [4], in the experiment on MCC-13, in the experiment on MCC-26, in the experiment with MKL-1, in the experiment on MKL-2 and with UISO was “inactive” in each case.

On to `Cn1c(CNc2ccc(C(=N)N)cc2)nc2cc(C(=O)N(CCC(=O)O)c3ccccn3)ccc21`, for which the Potency with CRL-7250 is 7.24 µM (active). The max response with CRL-7250 is -5.55%; in the experiment with HEK293 it was -4.52%; in the experiment with HaCat [1], -0.657% and -2.49%; in the experiment with KB-3-1, -2.52%. The outcome in the experiment on KB-3-1 and with NIH3T3 [2] was inactive. Besides, the Potency entry with MCC-13, in the experiment with MCC-26, in the experiment with MKL-1, in the experiment with MKL-2 and in the experiment with UISO was “inactive” throughout. In addition, the outcome with NIH3T3 [3] was “inactive [at 17.4 µM]”.

Take `CCOc1ccccc1OCCNC(C)Cc1ccc(OC)c(S(N)(=O)=O)c1` (centres undefined): the max response is 3.17% in the experiment on CRL-7250, -9.05% in the experiment with HaCat [1], 7.71% with KB-3-1 and -0.288% in the experiment with NIH3T3 [2]. Besides, the compound was classed as inactive in the experiment on CRL-7250, with HaCat [1], in the experiment with KB-3-1, in the experiment on NIH3T3 [2] and in the experiment on NIH3T3 [3]. In addition, the Potency result in the experiment with HACAT [4], with MCC-13, in the experiment with MCC-26, in the experiment on MKL-1, in the experiment on MKL-2 and in the experiment on UISO was “inactive” in each case.

For `NC(=O)c1c(OCc2c(F)cc(Br)cc2F)nsc1NC(=O)NCCCCN1CCCC1`, the Potency in the experiment on CRL-7250 is 4.69 µM (active) and 8.2 µM (active); in the experiment on HEK293 it was 14.8 µM (active); in the experiment with HaCat [1], 26.4 µM (active); in the experiment on KB-3-1 it was 9.35 µM (active); in the experiment on NIH3T3 [2], 235 nM (active) and 2.06 µM (active). The call in the experiment on HaCat [1] was inactive. The Potency result in the experiment with HACAT [4], with MKL-1 and in the experiment with MKL-2 was “inactive” in each case.

Regarding `COc1ccc(-n2nc(C(N)=O)c3c2C(=O)N(c2ccc(N4CCCCC4=O)cc2)CC3)cc1`, the max response in the experiment on CRL-7250 is -14% and -8.05%; in the experiment on HEK293, 2.24%; in the experiment with HaCat [1] it was -4.25%; in the experiment on KB-3-1 it was 6.22% and -0.472%; with NIH3T3 [2], -1.07% and 4.24%. In addition, the result in the experiment on HaCat [1] was inactive. Moreover, the Potency entry in the experiment on HACAT [4], in the experiment with MCC-13, with MCC-26, with MKL-1, in the experiment on MKL-2 and with UISO was “inactive” in each case.
